# According to the antibiotic and cytotoxicity screens of Wong et al. (2023):
# Screen size: about 39,000 compounds; about 1,500 (3.8%) were called active. Only a selection was taken, and actives are over-represented in it overall.
# System: HSkMC (human skeletal muscle cells)
# Assay: cytotoxicity call (relative viability < 0.9)
# Conditions: 10 µM
row,Structure (SMILES),cytotoxicity call
1,CN(C)Cc1cn(CC[C@H]2CC[C@H](N)[C@@H](CO)O2)nn1,inactive
2,Cc1ccc(S(=O)(=O)N(C)C[C@@H]2Oc3ccc(NC(=O)Nc4ccc(C(F)(F)F)cc4)cc3C(=O)N([C@H](C)CO)C[C@@H]2C)cc1,inactive
3,C[C@H]1CN([C@@H](C)CO)C(=O)c2cc(NC(=O)Nc3cccc4ccccc34)ccc2O[C@@H]1CN(C)C(=O)NC1CCCCC1,inactive
4,Cc1ccc(-c2ccc3c(c2)O[C@H](CN(C)C(=O)Nc2ccc(C(F)(F)F)cc2)[C@@H](C)CN([C@@H](C)CO)S3(=O)=O)cc1,active
5,C[C@@H]1CN([C@H](C)CO)C(=O)Cc2cc(NC(=O)Nc3ccc(F)cc3)ccc2O[C@H]1CN(C)Cc1ccc(Oc2ccccc2)cc1,active
6,C[C@@H]1CCCCO[C@@H](CN(C)Cc2ccccc2)[C@@H](C)CN([C@H](C)CO)C(=O)c2cc(NC(=O)Nc3ccc(C(F)(F)F)cc3)ccc2O1,inactive
7,c1ccc2c(c1)[nH]c1ncccc12,inactive
8,C[C@@H]1CN([C@@H](C)CO)C(=O)c2cccc(NC(=O)c3nc4ccccc4s3)c2O[C@H]1CN(C)C(=O)Nc1ccc(C(F)(F)F)cc1,inactive
9,CC(C)(O)c1ccccc1CC[C@@H](SCC1(CC(=O)O)CC1)c1cccc(/C=C/c2ccc3ccc(Cl)cc3n2)c1,active
10,COc1ccc(NC(=O)Nc2ccc3c(c2)C(=O)N([C@H](C)CO)C[C@H](C)[C@@H](CN(C)Cc2ccc4c(c2)OCO4)OCCCC[C@H](C)O3)cc1,inactive
11,C[C@@H]1CN([C@H](C)CO)C(=O)c2cc(NS(=O)(=O)c3ccc(Cl)cc3)ccc2O[C@@H]1CN(C)Cc1ccc(-c2ccccc2)cc1,active
12,Cc1noc(C)c1NC(=O)N(C)C[C@@H]1OCCCC[C@H](C)Oc2ccc(NC(=O)C3CCCCC3)cc2C(=O)N([C@@H](C)CO)C[C@@H]1C,inactive
13,Cc1ccc(S(=O)(=O)Nc2ccc3c(c2)C(=O)N([C@@H](C)CO)C[C@H](C)[C@H](CN(C)Cc2ccc(Cl)c(Cl)c2)O3)cc1,inactive
14,C[C@@H]1CCCCO[C@H](CN(C)C(=O)Nc2ccc(C(F)(F)F)cc2)[C@@H](C)CN([C@@H](C)CO)C(=O)c2cc(NC(=O)Nc3ccc(C(F)(F)F)cc3)ccc2O1,inactive
15,CC(C)C(=O)NCc1nnnn1-c1ccccc1,inactive
16,C[C@@H]1CN([C@H](C)CO)C(=O)c2cc(NS(=O)(=O)c3ccc(Cl)cc3)ccc2O[C@H]1CN(C)Cc1ccc(C(F)(F)F)cc1,inactive
17,CC(C)(C)S(=O)N1Cc2cc(C(=O)NCc3ccc4c(c3)OCO4)nc(-c3cccc(-c4cccc(F)c4)c3)c2[C@H]1CCO (some centres undefined),inactive
18,COc1ccc2c3c(n(c2c1)C)[C@H](CO)N(C[C@]13CN(C1)C(=O)CN1CCOCC1)C(=O)Nc1ccc(cc1)F,inactive
19,COc1ccccc1C#Cc1ccc2c(c1)O[C@@H](CN(C)Cc1cccnc1)[C@@H](C)CN([C@@H](C)CO)S2(=O)=O,inactive
20,C[C@@H]1CN([C@@H](C)CO)C(=O)c2cc(NC(=O)Nc3ccc(C(F)(F)F)cc3)ccc2O[C@@H]1CN(C)CC1CCCCC1,active
21,Cn1c(=O)[nH]c(=O)c2c1nc(N1CCN(CCO)CC1)n2CC(=O)c1ccccc1,inactive
22,CN1CCN(C)C1=O,inactive

row,Structure (SMILES),cytotoxicity call
1,CC(C)NC(=O)N(C)C[C@H]1Oc2c(NS(=O)(=O)c3ccccc3)cccc2C(=O)N([C@@H](C)CO)C[C@@H]1C,inactive
2,CC(C)(C)[S@@](=O)N1Cc2cc(C(=O)NCCc3ccncc3)nc(-c3cccc(-c4ccc(C#N)cc4)c3)c2[C@H]1CCO,inactive
3,CCc1ccccc1C(=O)N1CCC[C@@H](Cn2cc(C(C)(C)N)nn2)C1,inactive
4,COc1ccc(NC(=O)Nc2ccc3c(c2)C(=O)N([C@@H](C)CO)C[C@@H](C)[C@@H](CN(C)C(=O)Nc2cccc4ccccc24)O3)cc1,active
5,CC(C)=CCC[C@](C)(O[C@@H]1O[C@H](CO[C@@H]2OC[C@@H](O)[C@H](O)[C@H]2O)[C@@H](O)[C@H](O)[C@H]1O)[C@H]1CC[C@]2(C)[C@@H]1[C@H](O)C[C@@H]1[C@@]3(C)CC[C@H](O[C@@H]4O[C@H](CO)[C@@H](O)[C@H](O)[C@H]4O)C(C)(C)[C@@H]3CC[C@]12C,inactive
6,CCC(=O)Nc1ccc2c(c1)OC[C@H](C)N(C(=O)CN1CCOCC1)C[C@@H](C)[C@H](OC)CN(C)C2=O,inactive
7,C[C@@H]1CN([C@@H](C)CO)C(=O)c2cccc(NC(=O)c3nc4ccccc4s3)c2O[C@H]1CN(C)S(=O)(=O)c1cn(C)cn1,inactive
8,COc1cccc(C#Cc2cnc3c(c2)C(=O)N([C@@H](C)CO)C[C@H](C)[C@@H](CN(C)C(=O)C2CCC2)O3)c1,inactive
9,CNC[C@@H]1Oc2ccc(NC(=O)Cn3cnnn3)cc2CC(=O)N([C@H](C)CO)C[C@H]1C,inactive
10,CCN(CC)CCNC(=O)COc1ccc(OC)cc1.Cl,inactive
11,C[C@@H]1CCCCO[C@@H](CN(C)C(=O)Nc2cccc3ccccc23)[C@@H](C)CN([C@H](C)CO)C(=O)c2cc(NC(=O)C3CCCCC3)ccc2O1,active
12,COc1ccccc1C#Cc1ccc2c(c1)O[C@@H](CN(C)Cc1cncnc1)[C@H](C)CN([C@H](C)CO)S2(=O)=O,active
13,Cc1noc(C)c1NC(=O)N(C)C[C@H]1Oc2ccc(NC(=O)C3CC3)cc2CC(=O)N([C@@H](C)CO)C[C@H]1C,inactive
14,Cc1noc(C)c1NC(=O)Nc1ccc2c(c1)C(=O)N([C@@H](C)CO)C[C@H](C)[C@@H](CN(C)Cc1ccc3c(c1)OCO3)OCCCC[C@@H](C)O2,inactive
15,C[C@@H]1CN([C@@H](C)CO)C(=O)Cc2cc(NC(=O)CCC(F)(F)F)ccc2O[C@H]1CN(C)Cc1ccc(-c2ccccc2)cc1,active
16,C[C@H]1CCCCO[C@@H](CN(C)CC2CCCCC2)[C@@H](C)CN([C@@H](C)CO)C(=O)c2cc(NC(=O)Nc3cccc4ccccc34)ccc2O1,inactive
17,COc1ccc2c3c([nH]c2c1)[C@@H](CO)N(C[C@]13CCN(CC1)S(=O)(=O)c1cn(cn1)C)C(=O)Nc1ccc(cc1)F,inactive
18,CC(C)NC(=O)Nc1cccc2c1O[C@H](CN(C)C(=O)NC1CCCCC1)[C@H](C)CN([C@@H](C)CO)C2=O,inactive
19,O=C(c1ccc(Cl)cc1)n1c2ccccc2c2ccccc21,inactive
20,Cc1ccc(S(=O)(=O)N(C)C[C@@H]2Oc3c(NC(=O)c4ccncc4)cccc3C(=O)N([C@H](C)CO)C[C@@H]2C)cc1,inactive
21,C[C@@H]1CCCCO[C@H](CN(C)Cc2ccc(C(F)(F)F)cc2)[C@H](C)CN([C@H](C)CO)C(=O)c2cc(NC(=O)NC3CCCCC3)ccc2O1,active
22,C[C@@H]1CN([C@@H](C)CO)C(=O)Cc2cc(NC(=O)Nc3ccc(C(F)(F)F)cc3)ccc2O[C@H]1CN(C)C(=O)Nc1ccc(C(F)(F)F)cc1,inactive

row,Structure (SMILES),cytotoxicity call
1,Cc1ccc(S(=O)(=O)N(C)C[C@H]2OCCCC[C@H](C)Oc3ccc(NS(=O)(=O)c4ccc(F)cc4)cc3C(=O)N([C@@H](C)CO)C[C@@H]2C)cc1,inactive
2,Clc1ccc(-c2cccs2)nn1,inactive
3,C[C@@H]1CN([C@@H](C)CO)C(=O)c2cccc(NS(=O)(=O)c3ccc(F)cc3)c2O[C@@H]1CN(C)C(=O)Nc1ccc(C(F)(F)F)cc1,inactive
4,Cc1noc(C)c1NC(=O)Nc1ccc2c(c1)C(=O)N([C@@H](C)CO)C[C@H](C)[C@@H](CN(C)C(=O)c1ccccc1)OCCCC[C@@H](C)O2,inactive
5,COc1ccc(S(=O)(=O)Nc2ccc3c(c2)C(=O)N([C@@H](C)CO)C[C@@H](C)[C@@H](CN(C)Cc2ccncc2)O3)cc1,inactive
6,COc1ccc(S(=O)(=O)Nc2ccc3c(c2)C(=O)N([C@H](C)CO)C[C@@H](C)[C@@H](CN(C)Cc2ccc(C(F)(F)F)cc2)OCCCC[C@H](C)O3)cc1,inactive
7,C[C@@H]1CN([C@H](C)CO)C(=O)c2cccc(NC(=O)Nc3ccccc3)c2O[C@@H]1CN(C)Cc1ccc(C(F)(F)F)cc1,inactive
8,O=C(NCCN1CCOCC1)c1ccccn1,inactive
9,CC1OC(OC2C(O)CC(OC3C(O)CC(OC4CCC5(C)C(CCC6C5CCC5(C)C(C7=CC(=O)OC7)CCC65O)C4)OC3C)OC2C)CC(O)C1O (centres undefined),active
10,COc1ccc(CN(C)C[C@H]2OCCCC[C@@H](C)Oc3ccc(NC(=O)Cc4ccccc4)cc3C(=O)N([C@H](C)CO)C[C@@H]2C)cc1,inactive
11,N/C(=N/O)c1cnc2n(c1=O)CCS2,inactive
12,Cc1noc(C)c1NC(=O)N(C)C[C@@H]1Oc2ccc(NS(=O)(=O)c3c(C)noc3C)cc2CC(=O)N([C@H](C)CO)C[C@H]1C,inactive
13,C[C@@H]1CCCCO[C@@H](CN(C)C(=O)Nc2ccc(F)cc2)[C@@H](C)CN([C@@H](C)CO)C(=O)c2cc(NC(=O)Nc3ccc(F)cc3)ccc2O1,inactive
14,COC(=O)[C@]12CCC(C)(C)C[C@H]1[C@H]1C(=O)C=C3[C@@]4(C)C=C(C#N)C(=O)C(C)(C)[C@@H]4CC[C@@]3(C)[C@]1(C)CC2,active
15,COc1ccccc1NC(=O)N(C)C[C@H]1Oc2ncc(C#CCN(C)C)cc2C(=O)N([C@@H](C)CO)C[C@H]1C,inactive
16,OC[C@@H]1CC[C@@H]2O[C@H](CCc3ccc(C#Cc4ccccc4)cc3)[C@H](n3cc(-c4ccccc4)nn3)C[C@@H]2O1,active
17,COc1ccc(-c2cccc(-c3nc(C(=O)NCC(F)(F)F)cc4c3[C@H](CCO)N([S@@](=O)C(C)(C)C)C4)c2)cc1,inactive
18,C[C@@H]1CCCCO[C@@H](CN(C)C(=O)Nc2cccc3ccccc23)[C@H](C)CN([C@@H](C)CO)C(=O)c2cc(NS(=O)(=O)c3ccc(F)cc3)ccc2O1,inactive
19,O=C(C[C@H]1C[C@@H]2c3cc(NS(=O)(=O)c4ccc(F)cc4)ccc3O[C@@H]2[C@@H](CO)O1)NCc1cccc(F)c1,inactive
20,O=C(C[C@@H]1CC[C@H](NC(=O)CN2CCOCC2)[C@@H](CO)O1)NCc1cccc(F)c1,inactive
